Screening results (PubChem BioAssay)
Many of the other results were omitted from the sample, so hits are more common in it than they were.
Anthrax LF prot – anthrax lethal factor protease inhibition; P15917; multiplex microsphere protease cleavage assay, LF; inhibition, % at 10 µM; actives 0.12% (n = 360,000); also: plate controls were buffer without enzyme for full effect and enzyme alone for no effect
Autofluor counter – counter-screen for toxin protease inhibitors: compound fluorescence; compound autofluorescence counterscreen, microsphere flow cytometry; stronger effect = higher value; fluorescence intensity (test concentration not listed); actives 3.1% (n = 360,000); in the data active = fluorescence intensity above about 16000; inconclusive = no clear call, values can overlap the other calls
BoNT-A LC inh2 – BoNT A light chain protease inhibition; actives 0.17% (n = 360,000); inhibition, % at 10 µM; multiplex microsphere protease substrate cleavage, flow cytometry; also: plate controls were buffer without enzyme for full effect and enzyme alone for no effect
BoNT-F LC inh – blocks Botulinum neurotoxin F light chain protease; inhibition, % at 10 µM; AID 588497; Multiplex microsphere protease cleavage assay, flow cytometry; actives 0.22% (n = 360,000); in the data active = inhibition above about 35%, passing the limit was not always enough; inconclusive = no clear call, values can overlap the other calls; also: plate controls were buffer without enzyme for full effect and enzyme alone for no effect
TcdB inh – TcdB glycohydrolase inhibition; P18177; TcdB glycohydrolase enzymatic assay, plate reader; inhibition, % at 9.99 µM; actives 0.24% (n = 350,000); in the data active = inhibition above about 10%
* marks the source's active call; other numbers are inactive results. Rule as the data show it, unless noted: active = inhibition above about 30%; inconclusive = no clear call, values can overlap the other calls; inactive = below that.

COc1ccc(CCn2c(Br)nc3c2c(=O)[nH]c(=O)n3C)cc1 was read as Anthrax LF prot 3, Autofluor counter 17013*, BoNT-A LC inh2 -3 and BoNT-F LC inh -3.
`Cc1noc(C)c1CSc1nc2sc(C)c(C)c2c(=O)n1-c1ccccc1` gave Anthrax LF prot -10, Autofluor counter 4387, BoNT-A LC inh2 0 and BoNT-F LC inh -11.
`C=CCn1c(SCC(=O)NCc2ccccc2)nnc1C1CCCCC1` gave Anthrax LF prot 0, Autofluor counter 3173, BoNT-A LC inh2 1, BoNT-F LC inh -2 and TcdB inh -9.
`CN(C)Cc1cn(CC[C@H]2CC[C@H](NS(=O)(=O)c3ccccc3)[C@H](CO)O2)nn1` gave TcdB inh 1.
For O=C1C(Cl)=C(NCC2CCCO2)C(=O)N1Cc1ccccc1 (stereo unspecified) the results were Anthrax LF prot -1, Autofluor counter 20284*, BoNT-A LC inh2 inconclusive and BoNT-F LC inh -2.
Cc1ccnc(N2CCC(C(=O)NCc3ccc4c(c3)OCO4)CC2)n1 was read as Anthrax LF prot 0, Autofluor counter 20911*, BoNT-A LC inh2 inconclusive, BoNT-F LC inh 4 and TcdB inh -1.
C[C@@H]1CCCCO[C@H](CN(C)S(=O)(=O)c2cccs2)[C@@H](C)CN([C@H](C)CO)C(=O)c2cc(NC(=O)Nc3ccc(C(F)(F)F)cc3)ccc2O1 was read as TcdB inh -1.
Screening Cc1ccc(S(=O)(=O)Nc2cc(-c3nn(C)c(=O)c4ccccc34)ccc2N2CCOCC2)cc1 returned Anthrax LF prot -4, Autofluor counter 22492*, BoNT-A LC inh2 inconclusive, BoNT-F LC inh 4 and TcdB inh 2.
Screening COc1ccc(CNCCSc2nnnn2C)c(OC)c1OC returned Anthrax LF prot -2, Autofluor counter 4273, BoNT-A LC inh2 -1, BoNT-F LC inh -2 and TcdB inh 0.
For Cc1c(C(N)=O)sc2ncn(CC(=O)N3CCC(C)CC3)c(=O)c12 the results were Anthrax LF prot -6, Autofluor counter 22473*, BoNT-A LC inh2 1 and BoNT-F LC inh 1.
COC(=O)CCCCC1SCC2NC(=O)NC21O (stereo unspecified) was read as Anthrax LF prot 4, Autofluor counter 4177, BoNT-A LC inh2 10, BoNT-F LC inh 79* and TcdB inh 1.
`C=CCn1c(CCNC(=O)c2cccs2)nnc1SCC(=O)c1ccc(Cl)cc1` gave Anthrax LF prot 0, Autofluor counter 23328*, BoNT-A LC inh2 0 and BoNT-F LC inh 1.
For COC(=O)c1scc(C)c1N/N=C(\C)c1ccc(F)cc1 the results were Anthrax LF prot -10, Autofluor counter 23635*, BoNT-A LC inh2 inconclusive and BoNT-F LC inh -11.
C[C@@H]1CN([C@H](C)CO)C(=O)c2cc(NC(=O)CCCN(C)C)ccc2O[C@@H]1CN(C)S(=O)(=O)c1cccs1 was read as TcdB inh 1.
O=C(OCCN=C1NS(=O)(=O)c2ccccc21)c1ccncc1 was read as Anthrax LF prot 0, Autofluor counter 10489, BoNT-A LC inh2 1 and BoNT-F LC inh 0.
`CC(C)CC#Cc1ccc([C@H]2[C@H](CO)N3C(=O)CN(C(=O)c4ccc5c(c4)OCO5)C[C@@H]23)cc1` gave TcdB inh 0.
Screening COc1cccc(C2C(C(=O)Nc3cccnc3)=C(C)Nc3nnnn32)c1OC (stereo unspecified) returned Anthrax LF prot 2, Autofluor counter 4340, BoNT-A LC inh2 0 and BoNT-F LC inh 1.
Screening Cc1cccc(S(=O)(=O)N2C[C@H](O)COC[C@H]3O[C@H](CC(=O)NCc4ccc5c(c4)OCO5)CC[C@@H]32)c1 returned TcdB inh -1.
For COc1ccc(C2CC(C(F)(F)F)n3nc(C(=O)O)c(Cl)c3N2)cc1OC (stereo unspecified) the results were Anthrax LF prot 0, Autofluor counter 2138, BoNT-A LC inh2 0 and BoNT-F LC inh -5.
CCc1cc2c(=O)c(-c3nc4ccccc4n3C)c(C)oc2c(CN2CCN(CCO)CC2)c1O was read as Anthrax LF prot -3, Autofluor counter 7081, BoNT-A LC inh2 0, BoNT-F LC inh -4 and TcdB inh -1.
`O=C(NO)c1cc(OCC(F)(F)F)ccc1OCC(F)(F)F` gave Anthrax LF prot inconclusive, Autofluor counter inconclusive, BoNT-A LC inh2 0 and BoNT-F LC inh 13.
Screening CCCCc1nnc(NC(=O)CCSc2ccccc2)s1 returned Anthrax LF prot -9, Autofluor counter 10525, BoNT-A LC inh2 -1 and BoNT-F LC inh -5.
Screening CCc1cccc(NC(=O)CN2C(=O)NC3(CCCCCCC3)C2=O)c1 returned Anthrax LF prot -16, Autofluor counter 13579, BoNT-A LC inh2 10 and BoNT-F LC inh 8.
`Cc1nc2[nH]c(=O)c3c(n2n1)NC1=C(C(=O)CC(C)(C)C1)C3c1ccc(F)cc1` (stereo unspecified) gave Anthrax LF prot -4, Autofluor counter 5199, BoNT-A LC inh2 0 and BoNT-F LC inh -5.
For CNC(=O)COc1ccccc1C(=O)Nc1ccc2c(c1)oc1ccccc12 the results were Anthrax LF prot -1, Autofluor counter 16632*, BoNT-A LC inh2 -1 and BoNT-F LC inh -5.
For CC1CCN(S(=O)(=O)c2ccc(NC(=O)CSc3nnnn3C)cc2)CC1 the results were Anthrax LF prot 2, Autofluor counter 23542*, BoNT-A LC inh2 -1 and BoNT-F LC inh -1.
For COc1ccc(C(O)c2nc(/C=C/c3ccc(C(F)(F)F)cc3)cs2)cc1 (stereo unspecified) the results were Anthrax LF prot -6, Autofluor counter 3503, BoNT-A LC inh2 0, BoNT-F LC inh -5 and TcdB inh 1.
O=C(Nc1ccc2c(c1)CCC2)C1COc2ccccc2O1 (stereo unspecified) was read as Anthrax LF prot -6, Autofluor counter 23530*, BoNT-A LC inh2 0, BoNT-F LC inh 0 and TcdB inh -1.
`Cc1ccc(C(=O)NNC(=O)CSc2nnc(-c3ccncc3)n2C)cc1` gave Anthrax LF prot 0, Autofluor counter 16351*, BoNT-A LC inh2 0 and BoNT-F LC inh 0.
For O=c1oc2c(O)cccc2cc1-c1nc2ccccc2[nH]1 the results were Anthrax LF prot 0, Autofluor counter 4125, BoNT-A LC inh2 -5, BoNT-F LC inh inconclusive and TcdB inh 1.
Cc1ccc(N=CC2=C(O)CC(c3ccco3)CC2=O)cc1 (stereo unspecified) was read as Anthrax LF prot -1, Autofluor counter 17259*, BoNT-A LC inh2 10 and BoNT-F LC inh 18.
CC(NC(=O)c1cc(-c2cccs2)on1)c1ccccc1 (stereo unspecified) was read as Anthrax LF prot -12, Autofluor counter 16362*, BoNT-A LC inh2 inconclusive and BoNT-F LC inh -2.
For COc1ccc(NC(=O)N(C)C[C@@H]2OCCCC[C@H](C)Oc3ccc(NC(=O)C4CCCCC4)cc3C(=O)N([C@H](C)CO)C[C@H]2C)cc1 the results were TcdB inh -1.
CN(C)S(=O)(=O)c1ccc(/C(O)=C2/C(=O)C(=O)N(Cc3cccnc3)C2c2ccncc2)cc1 (stereo unspecified) was read as Anthrax LF prot -3, Autofluor counter 17829*, BoNT-A LC inh2 -3 and BoNT-F LC inh -7.
`CCC(=O)N1CCN(c2ccc(NC(=O)c3cccs3)cc2)CC1` gave Anthrax LF prot -3, Autofluor counter 17020*, BoNT-A LC inh2 -2 and BoNT-F LC inh -8.
`Cc1cc(C)nc(SCC(=O)n2c3c(c4ccccc42)CCCC3)n1` gave Anthrax LF prot -5, Autofluor counter 2481, BoNT-A LC inh2 0 and BoNT-F LC inh -7.
For Cc1noc(C)c1CSc1nnc(C)c(=O)[nH]1 the results were Anthrax LF prot -13, Autofluor counter 8919, BoNT-A LC inh2 -1 and BoNT-F LC inh 0.
